HSF1 inhib: HSF1 inhibitors in luciferase reporter cells, primary screen, cell-based, NIH3T3, luminescence; NIH3T3-HGL HSE-luciferase, MG132-induced, luminescence 8 h; stronger effect = lower value; AID 2098, 2009; activity change, negative = inhibition, % at 7.5 µM (by protocol); hit rate 0.77% among 300,000;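 active means more than half of replicate wells show activity change below -50%, luminescence cut by over half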;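 further: luciferase reports HSF-1 transcriptional activity via heat shock element; 0% = median of DMSO wells and -100% = zero luminescence signal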
LMP1 NFkB inh: EBV LMP1-driven NF-kappaB luciferase reporter inhibitors, primary screen, cell-based, luminescence, single point; hit rate 0.69% among 350,000; inhibition, % at 12.5 µM; LMP1-induced NF-kappaB luciferase reporter cells; in the data active means inhibition above about 41%;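 further: 0% = neutral control wells and 100% = reference inhibitor control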
LGR2 inh: inhibitors of bursicon-induced LGR2 CRE-luciferase signal, primary screen, cell-based, HEK293, CRE-luciferase reporter, bursicon stimulation; hit rate 0.35% among 380,000; bursicon-stimulated, 4 h; inhibition, % at 9.99 µM; AID 720647, 2013;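 active means drop in luminescence signal, shown as inhibition above about 50% in the replicate tests, limit read from the data, passing the limit was not always enough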;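 further: agonist challenge used bursicon conditioned medium at about half maximal strength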
TWEAK-Fn14 inh: inhibitors of TWEAK-Fn14 signaling, primary screen, luciferase reporter cells, uHTS. AID 1159606, 2016. hit rate 2% among 360,000. inhibition, % at 10 µM. TWEAK-stimulated Fn14 reporter cells, luciferase luminescence, 8 h; in the data active means inhibition above about 50%
TROY NFkB inh: inhibitors of TROY-driven NF-kB signaling, primary screen, Q293 LMP1-TROYcd cells, NF-kB luciferase, uHTS | Q293 LMP1-TROYcd NF-kB luciferase reporter, 4 h | inhibition, % at 10 µM | hit rate 0.98% among 360,000 | AID 1347056, 2019;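 active means compounds whose plate-normalised and pattern-corrected inhibition of the luciferase reporter signal at the single screening dose is 50% or more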
HSF-1 act: HSF-1 activators, primary screen, NIH3T3-HGL cells, MG132 stress, luminescence, single point | activation, % at 9 µM | AID 504408, 2011 | hit rate 1.7% among 300,000 | NIH3T3-HGL HSF-1 luciferase reporter, 8 h; 100% = twice DMSO control signal;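 active means mean replicate activation of at least 50% with a set share of replicates each reaching 50%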;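 further: 0% = median of the neutral control wells and 100% = twice that signal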
Starred values were filed as active, the others as inactive; ? = inconclusive; / = not tested or not shown. Shown are actives, neighbours in structure and some others; about 3.6% of the full set was active somewhere.

SMILES	HSF1 inhib	LMP1 NFkB inh	LGR2 inh	TWEAK-Fn14 inh	TROY NFkB inh	HSF-1 act
CC(=O)NC(CCS(C)(=O)=O)C(=O)Nc1c(C)cccc1C (configuration not stated)	1.9	2.9	8.3	9.7	-5.5	17.3
O=C(NCC(c1cccnc1)N1CCN(c2ccc(F)cc2)CC1)C1CCCCC1 (configuration not stated)	-6.3	2.5	/	13.7	1.1	1.4
COc1ccc(OC)c(-c2nnc3n2N=C(c2ccc(OC)c(OC)c2)CS3)c1	/	14.4	-22.7	-19.4	33.9	/
COc1cccc(Cn2c(N)c(C#N)c3nc4ccccc4nc32)c1OC	10.9	7.4	/	18.0	65.2*	18.9
CCOc1ccc(NC(=O)CCc2nnc3ccc(N4CCC5(CC4)OCCO5)nn23)cc1	-0.2	47.5*	-1.7	9.1	-3.0	-5.2
CCc1ccc(NC(=O)CSc2nc3cc(C(=O)OC)ccc3c(=O)n2Cc2ccco2)cc1	2.5	-17.2	/	-8.4	-13.1	-12.1
O=C(O)c1cccc(N2C(=O)CSC2=S)c1	-7.8	-3.7	5.9	4.5	-24.6	4.0
COc1ccc(-n2c(-c3ccc(Br)cc3)c[n+]3c2CCC3)cc1	-5.8	25.6	-24.9	23.4	26.7	3.7
O=C(/C=C/c1ccc(O)cc1)c1ccc(NC2=C(N3CCCCC3)C(=O)c3ccccc3C2=O)cc1	-1.1	42.9*	-35.7	53.4*	4.6	2.5
CN1CCN(C(=O)c2ccccc2N(Cc2ccccc2)S(=O)(=O)c2ccccc2)CC1	-3.4	12.8	18.0	-3.9	11.3	20.9
O=C(C[C@H]1CC[C@@H](NC(=O)c2ccc3c(c2)OCO3)[C@H](CO)O1)NCc1ccc(Cl)cc1	/	/	7.7	/	/	/
COc1ccc(CCNC(=O)c2ccc(CSc3ccc(Cl)cc3)o2)cc1OC	/	/	1.7	67.6*	44.3	/
Cc1cccnc1Nc1nc(-c2ccccc2)cs1	37.7	-39.9	-29.6	25.3	-7.8	?
CCN1CCN(Cc2ccc(NC(=O)c3cccc(-c4ccc5nc(NC(=O)C6CC6)sc5n4)c3)cc2C(F)(F)F)CC1	/	/	76.3*	/	/	/
CO[C@@H]1CN(C)C(=O)c2ccc(NC(=O)c3cccc(F)c3)cc2OC[C@H](C)N(CC2CC2)C[C@@H]1C	/	/	20.9	/	/	/
CN1CCN(C(=O)C[C@@H]2C[C@H]3c4cc(NC(=O)c5ccc6c(c5)OCO6)ccc4O[C@H]3[C@H](CO)O2)CC1	/	/	7.7	/	/	/
O=S(=O)(Nc1c(O)ccc2ccccc12)c1ccc(F)cc1	-6.1	-0.8	/	44.2	53.8*	3.0
CCn1c(CNC(=O)Cc2ccc(OC)cc2)nnc1SCC(=O)c1ccc(Br)cc1	21.5	2.5	12.5	0.1	13.8	44.8
Cc1ccc(C(=O)NS(=O)(=O)c2ccc(C)cc2)cc1	-3.3	1.4	-14.7	-10.9	10.1	7.6
Cc1ccc(-c2nc(NC(=O)c3nn(C)cc3[N+](=O)[O-])sc2C)cc1	8.2	-14.5	44.3	59.0*	27.9	28.1
CN(C)/N=C/C=C1\CCC/C(=C/c2cccs2)C1=O	41.1	-46.4	-27.8	-5.0	-1.9	75.8*
O=C1N/C(=C/c2ccc(N3CCOCC3)o2)C(=O)N1c1ccccc1	/	2.3	-5.4	53.4*	20.4	/
COc1cc(NC(=O)CN2CC(c3ccccc3)CC2=O)cc(OC)c1 (configuration not stated)	-1.0	-4.3	9.7	9.4	-23.5	-11.4
COc1ccc(-c2ccc(C(=O)Nc3cccc(F)c3)c3occc23)c(C)c1	/	/	-113.7	50.0	58.4*	/
O=C(O)c1ccc(-c2noc(-c3ccccc3F)n2)cc1	-7.5	-13.6	10.7	51.8*	-7.0	0.5
O=C(c1cc(-c2ccc(F)cc2)on1)N1CCCC1	28.9	21.1	23.1	39.3	2.3	61.5*
c1ccc(N2CCOCCOCCOCCOCC2)cc1	-9.8	1.8	-7.0	10.6	-7.8	1.0

Screens as filed in PubChem BioAssay.
